Results reported in PubChem BioAssay AID1259313 (Sanford-Burnham Center for Chemical Genomics, 2017).
Screen size: about 340,000 compounds; about 8,500 (2.5%) were called active. The sample as a whole holds a higher share of actives than the screen did. Values without a mark were called inactive.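 Rule for the calls: active = melting temperature shift of at least 10% of the positive control shift, at one fixed dose; inactive = the rest.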

tested on: Glutamate receptor ionotropic, NMDA 3A (GRIN3A) ligand-binding domain; experiment: NR3A LBD thermal stabilization by compounds – biophysical, differential scanning fluorimetry, uHTS, primary screen (AID 1259313); details: at 25 µM, active compounds read high, 0% = protein alone, 100% = glycine-bound protein

Compound	Tm shift relative to glycine control
CCC1(c2ccccc2)NC(=O)N(CC(=O)Nc2ccccc2C(=O)NC2CCCC2)C1=O (stereo unspecified)	0.96%
CCCCC/C=C/C1=CC(=O)C[C@H](c2ccc(Cl)cc2)C1	-2.27%
CSc1ncccc1C(=O)Nc1ccc2c(c1)OCO2	-2.2%
COc1ccc(CN2CC(C(=O)NCCc3ccc(Cl)cc3)CC2=O)cc1 (stereo unspecified)	-2.13%
O=C(N/N=C/c1ccccn1)c1ccc(S(=O)(=O)N2CCCCCC2)cc1	-1.75%
COc1cccc(/C=C/C(=O)Nc2ccc3c(c2)OCCO3)c1	2.64%
O=C(NCCc1ccccc1)C(=O)NCC1OCCN1S(=O)(=O)c1cccs1 (stereo unspecified)	5.49%
CCOC(=O)C1CCN(C(=O)COC(=O)C2CCN(S(=O)(=O)c3ccc4c(c3)OCCO4)CC2)CC1	-0.43%
Cc1cc(C)cc(OCC(=O)NNC(=O)c2cc3ccccc3oc2=O)c1	2.22%
O=C(NCCCn1ccnc1)c1cc(-c2ccccc2)on1	1.42%
CSCCC(NC(=O)c1ccccc1)C(=O)N1CCN(Cc2ccc(Cl)cc2)CC1 (stereo unspecified)	18.1% (active)
CCCCOP(=O)(c1ccc(N(C)C)cc1)C(O)c1cc(OC)ccc1OC (stereo unspecified)	-0.74%
Cc1nc(N)nc(SCc2ccc([N+](=O)[O-])cc2)c1N	1.88%
Cc1csc(=O)n1CCC(=O)OCC(=O)NNC(=O)c1ccc(Br)cc1	-0.85%
Cc1ccc(NC(=O)CC2S/C(=N/N=C3\CCCc4ccccc43)NC2=O)cc1 (stereo unspecified)	25.5% (active)
O=C(COC(=O)c1ccccc1Cl)NC1CCCCCCC1	1.11%
CCOC(=O)N1CCN(CC(=O)c2ccc3c(c2)CCN3)CC1	-1.56%
C#CCOCCOCCOCCNc1nc(N2CCN(C(=O)Cn3cc(CCO)nn3)CC2)nc(N2CCN(C(=O)[C@H](CCCCN)n3cc(CCCC)nn3)CC2)n1	0.76%
Cc1ccc(C(C(=O)NC2CCCCC2)N(C(=O)c2csnn2)C2CC2)o1 (stereo unspecified)	-0.78%
CCc1ccccc1NC(=O)CSc1nnc([C@@H](NC(=O)OC(C)(C)C)C(C)CC)o1 (stereo partly specified)	-1.3%
N#CCc1c[nH]c2ccc([N+](=O)[O-])cc12	14% (active)
CCOC(=O)c1c(C)[nH]c(C2=NNC(=NC(C)COC)SC2)c1C (stereo unspecified)	-1.92%
C/C(N)=C(/C#N)C(=O)COC(=O)c1cc(-c2ccc(C)cc2)nc2ccccc12	-1.48%

Compound	Tm shift relative to glycine control
Clc1ccc(Nc2ccc3ccccc3n2)cc1	45% (active)
CCOC(=O)c1ccc(NC(=O)CS(=O)(=O)c2cn(CC)c3ccccc23)cc1	-11.8%
CC1(C)CC(=O)C=C(NCCCN2CCCC2=O)C1	-0.27%
O=C(C1CCCN(S(=O)(=O)c2ccccc2)C1)N1CCN(c2ccc(F)cc2)CC1 (stereo unspecified)	-0.26%
COCCN(CCOC)S(=O)(=O)NC[C@H]1O[C@@H](n2cnc3c(N)ncnc32)[C@H](O)[C@@H]1O	-2.01%
COc1cc(Br)c(-c2sc(Nc3ccccc3)n[n+]2-c2ccccc2)cc1OC	-12%
O=C(Nc1cc(S(=O)(=O)Nc2ccc(Cl)cc2)ccc1O)c1ccc(F)cc1F	37.7% (active)
CCOC(=O)c1ccc(-c2ccc(C(=O)Nc3cccnc3)o2)cc1	-18.8%
CCOC(=O)c1oc2c(CN3CCN(C)CC3)c(O)ccc2c(=O)c1-c1ccc(Br)cc1	-3.94%
C/C(N)=C(/C#N)C(=O)COC(=O)CNS(=O)(=O)c1ccc(C)cc1	-0.65%
O=C1c2ccccc2C(=O)N1CCC#Cc1ccc2cc(C3(O)CCCCC3)oc(=O)c2c1	35.3% (active)
Cc1ccc(S(=O)(=O)N(C)CC(=O)NCCc2c[nH]c3ccccc23)cc1	1.04%
COc1cc(/C=C/C(=O)OCC(=O)NC2CC2)cc(OC)c1OC	3.83%
CC(C)(C)n1nc2c(c1NC(=O)c1ccc(S(=O)(=O)N3CCCC3)cc1)CS(=O)C2 (stereo unspecified)	0.18%
Cc1cc(=O)oc2c1ccc1ccccc12	0.49%
COCC(C)n1c(SCC(=O)NC2CCCCC2C)nc2ccccc2c1=O (stereo unspecified)	-0.26%
CCCNC(=O)c1cnc(-c2ccccc2)nc1-c1ccccc1	-1.35%
Cc1ccc(-n2cc3ccc([N+](=O)[O-])cc3n2)cc1	13.3% (active)
NC(=O)C[n+]1cccc(C(N)=O)c1	-0.09%
N#Cc1ccccc1NC(=O)c1cccc(COc2ccc(Cl)cc2Cl)c1	7.12%
Cc1nc(SCC(=O)c2ccccc2)c([N+](=O)[O-])[nH]1	-0.87%
CC(=O)c1ccc(NC(=O)Nc2ccc([N+](=O)[O-])cc2C)cc1	7.59%
COc1ccc(CNC(=O)CNC(=O)c2sc3ccccc3c2Cl)cc1OC	1.07%
